Hits are enriched below; roughly 7.5% of the tested compounds scored in any of these assays.
Giardia FBPA inh – Giardia lamblia aldolase inhibition; AID 2451; Potency, µM (top dose mostly 59.6 µM), inactives show top-dose activity, negative = inhibition, actives largely listed as inhibitors; purified Giardia FBPA; actives 0.71% (n = 290,000); A8B2U2; also: potency is read from the fitted curve at half-maximal effect; nearly all actives have a fitted effect of over 55% in size
Target sequence (A8B2U2 whole entry, looked up): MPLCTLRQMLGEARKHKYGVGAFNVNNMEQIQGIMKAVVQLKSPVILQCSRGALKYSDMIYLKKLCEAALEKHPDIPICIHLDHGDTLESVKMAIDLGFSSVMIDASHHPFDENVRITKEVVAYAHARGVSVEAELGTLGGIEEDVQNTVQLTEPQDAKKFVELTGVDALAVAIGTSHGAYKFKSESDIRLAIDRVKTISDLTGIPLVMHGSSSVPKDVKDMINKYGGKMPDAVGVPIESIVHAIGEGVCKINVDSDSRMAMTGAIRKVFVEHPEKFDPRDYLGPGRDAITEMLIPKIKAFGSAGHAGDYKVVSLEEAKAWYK
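Giardia FBPA (40 nM reagent) was preincubated 10 min at RT with compound (up to 57.5 uM final), then substrate plus GAPDH/TPI/NAD/arsenate coupling system with diaphorase/resazurin was added; resorufin fluorescence (525/598 nm) was read after 20 min.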
HCV inh – HCV inhibition; Huh7.5.1 HCVcc-Cre infection, luciferase reporter, 44 h; Potency, µM (top dose mostly 41.8 µM), for the others: at the top dose activity change, negative = inhibition, most hits filed as inhibitors; actives 3.4% (n = 340,000); also: potency is read from the fitted curve at half-maximal effect
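Reporter virus HCVcc-Cre (~0.5 moi) infects cells exposed to compound; seeding density 1,000 cells/well with 4 h settling beforehand. Luminescence, 15 sec read, taken 44 h post-infection following a 15 min RT substrate incubation.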
HCMV inh – blocks human cytomegalovirus replication; HFF cells, HCMV-luciferase reporter, 72 h; hits give low values; actives 4.5% (n = 410,000); activity change, negative = inhibition, % at 57.5 µM; in the data active = activity change below about -60%; inconclusive = no clear call, values can overlap the other calls; inactive = above about -39%
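Steps: HFFs plated, 16 h 37C; compounds added; HCMV-luciferase added to MOI 1 PFU/cell; 72 h 37C; OneGlo reagent, 5 min room temperature; luminescence read, normalized to controls.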
VACV Venus inh – inhibitors of vaccinia virus (Venus reporter); Potency, µM (titrated, usually from 36.5 µM), inactives show at the top dose activity change, negative = inhibition, actives largely listed as inhibitors; actives 0.46% (n = 330,000); AID 720580; Vaccinia virus Venus reporter expression, fluorescence; calls by dose curve; tested in A549 cells; also: potency is read from the fitted curve at half-maximal effect; nearly all actives have a fitted effect of over 30% in size
VACV mCherry inh – vaccinia inhibition (mCherry reporter); Vaccinia virus mCherry reporter infection, fluorescence; actives 0.63% (n = 310,000); Potency, µM (series often up to 36.5 µM), without a hit: top-dose activity change, negative = inhibition, actives largely listed as inhibitors; calls by dose curve; tested in A549 cells; also: potency is read from the fitted curve at half-maximal effect; nearly all actives have a fitted effect of over 35% in size
FMDV inh – blocks foot and mouth disease virus. Potency, µM (top dose mostly 57.9 µM), for inactives: top-dose activity change, negative = inhibition, most hits filed as inhibitors. actives 1.2% (n = 410,000). FMDV antiviral cell-based qHTS; calls by dose curve; tested in HEK293T cells; also: read-out not given here; potency is read from the fitted curve at half-maximal effect; nearly all actives have a fitted effect of over 45% in size
Active calls of the source: *; i = inactive; ? = inconclusive; / = not tested or not shown; + = active, no number; ! = repeats disagree; [ ] = dose if it differs, or a comment. Unless noted, calls follow the shape of the dose curve; as a rule, active = well fitted curve in the direction sought with a large enough effect; inconclusive = small, poorly fitted or top-dose-only effect, or another doubt; inactive = no such curve, though single readings can be large; an effect the other way counts as inactive or inconclusive. % is scaled to controls: 0 for no effect and ±100 for the full control effect.

SMILES	Giardia FBPA inh	HCV inh	HCMV inh	VACV Venus inh	VACV mCherry inh	FMDV inh
CCCCN(C=O)c1c(CC)nc2ccc(C(=O)NCCN(C)C)cn12	/	/	8	-4%	i	-6%
O=C(Nc1cccc(Cl)c1)Nc1ccc2nccnc2c1	-8%	?	-77*	/	/	8%
COC(=O)c1c(C)noc1-c1ccc(Cl)cc1	3%	22%	-64*	/	/	5%
COc1ccc(/C=C2\SC(=O)N(CCNC(=O)Cc3coc4cc(OC)ccc34)C2=O)cc1	-3%	?	-103*	-23%	?	0%
O=C(N[C@@H](Cc1ccccc1)c1nc2ccccc2[nH]1)c1ccc([N+](=O)[O-])cc1	/	/	-3	/	/	/
Cc1cccc(C2C3=C(Nc4[nH]n(-c5ccccc5)c(=O)c42)c2ccccc2C3=O)c1 (stereo not given)	-8%	-7%	-88*	/	/	-20%
COc1ccc(CN(C)C(=O)c2cc(-c3ccccc3)nc3ccc(C)cc23)c(OC)c1OC	/	10µM*	/	-27%	?	-10%
CCN(C(=O)Cn1nnc2sc(-c3ccccc3)cc2c1=O)c1cccc(C)c1	/	/	2	-13%	-16%	14%
O=C(NCc1ccccn1)c1ccc(Cl)c(S(=O)(=O)N2CCOCC2)c1	6%	26%	0	-4%	-12%	-18%
CC(C)(C)c1ccc(C(=O)NC(=S)Nc2nc3c(s2)CCCC3)cc1	0%	?	-76*	-21%	-7%	?
Cc1ccc(S(=O)(=O)N(C)C)cc1NC(=O)COC(=O)c1cccs1	/	/	-17	-20%	-8%	-14%
Cc1nn(-c2ccccc2)c(C)c1NC(=O)COc1ccc([N+](=O)[O-])cc1	/	-22%	-7	-7%	-18%	?
COCCNC(=O)c1ccc2c(c1)CCN2S(C)(=O)=O	2%	14%	-62*	-8%	i	-5%
Cc1nc(Nc2cccc(Cl)c2)c2oc3ccccc3c2n1	-20%	-27%	-3	-19%	-2%	-25%
CCc1cccc(NC(=O)CCc2c(C)nc3c(c2C)c(=O)n(C)c(=O)n3C)c1	/	/	-18	-5%	7%	?
O=C(Nc1ccc(Cl)c(Cl)c1)c1ccc(Cn2cc(Cl)cn2)cc1	-8%	?	-24	/	/	24%
COc1ccc(/C=N/N2CCOCC2)cc1OCc1ccccc1	-4%	1%	?	-6%	5%	-4%
COc1ccc(NC(=O)C(=O)NCCc2ccccc2)cc1OC	/	/	-64*	?	-14%	-16%
CCc1nn2c(=O)cc(COC(=O)C(CC)c3ccccc3)nc2s1 (stereo not given)	/	/	-14	-6%	-4%	?
COc1cc2c(cc1NC(=O)c1ccncc1)oc1ccccc12	-1%	?	/	?	-11%[1.46 µM]	11%
Cc1nc2nncn2c(N2CCN(c3ccccc3)CC2)c1C	/	/	-74*	-21%	-22%	-11%
CC(C)(CO)CNc1ccn2nccc2n1	/	/	-70*	-14%	-13%	-4%
CC(=O)c1sc(NC(=O)c2cc(-c3ccccc3)nn2-c2ccccc2)nc1C	0%	?	-3	2%	i	?
COc1ccc(C2(c3ccc(OC)cc3)NC(=O)N(CC(=O)Nc3ccc(OC(F)F)cc3)C2=O)cc1	/	13µM*	12	?	?	?
Cc1oc(-c2cc(F)ccc2F)nc1CN1CCN(c2ncnc3ccccc23)CC1	2%	0.56µM*	-63*	?	-26%	16µM*
SMILES	Giardia FBPA inh	HCV inh	HCMV inh	VACV Venus inh	VACV mCherry inh	FMDV inh
COc1cc(/C=C2/C(=O)CNC2=O)ccc1O	-28%	13%	57	/	/	-7%
CCc1nc2ccccc2c(C(=O)NCc2ccccc2)c1C	0%	-15%	-68*	-8%	0%	-7%
CCc1nc(SCC(=O)N2c3ccccc3CC2C)c2c(C)c(C)sc2n1 (stereo not given)	1%	13µM*	-38	33%	?	/
COc1ccc2c(c1)c(CC(=O)Nc1ccc(C(C)=O)cc1)c(C)n2C(=O)c1ccc(Cl)cc1	-6%	-28%	19	-10%[7.34 µM]	-21%[7.34 µM]	18%
CC(Nc1cccc([N+](=O)[O-])c1)C(=O)Nc1ccc(S(=O)(=O)N2CCCC2)cc1 (stereo not given)	/	-4%	-21	-19%	i	-11%
O=C(NCc1ccccc1)C1CCN(S(=O)(=O)c2ccc(N3CCCC3=O)cc2)CC1	/	?	-14	-16%	i	-21%
CC1CCCC(NC(=O)c2cccc(S(=O)(=O)N3CCN(c4ccccc4)CC3)c2)C1C (stereo not given)	/	?	-20	-18%	-2%	-20%
CCOC(=O)N1CCN(C(=O)c2ccc3c(c2)N(Cc2cc(C)ccc2C)C(=O)c2ccccc2S3=O)CC1 (stereo not given)	/	?	-88*!	-14%	-9%	?
Cn1nccc1C(=O)N(CCN1CCCCC1)CC1CCCN(C2CCCC2)C1 (stereo not given)	6%	14µM*	34	-4%	-10%	51%
CCN(CC)c1nc(-c2ccccc2)ncc1S(=O)(=O)c1ccc(C)cc1	1%	7.1µM*	6	/	/	-9%
Clc1ccc2c(N/N=C/c3cccnc3)ccnc2c1	2%	-21%	?	-20%	?	5%
O=C1CCC[C@H]2[C@@H](Cc3ccccc3)[C@@H](NS(=O)(=O)c3ccc4ccccc4c3)CC[C@]23CCCN13	/	/	3	/	/	/
COc1ccc(OC)c(NC(=O)CSc2nc(=O)n(CCN3CCOCC3)c3c2CCCC3)c1	/	-2%	-8	-8%	i	7%
Cc1ccc(NC(=O)c2cc3c(s2)CCC3)cc1S(=O)(=O)N1CCOCC1	0%	7.9µM*	-65*	/	/	?
Cc1ccccc1NC(=O)CSc1nnc(-c2ccco2)c(-c2ccco2)n1	1.8µM*	-25%	/	/	/	-18%
Nc1nc(NCc2ccccc2)nc(-c2ccccc2)n1	-5%	10µM*	106	-21%	-19%	/
COc1cccc(-c2cc(NC=O)c3ncc(-c4cccc(C(=O)NCCN(C)C)c4)n3c2)c1	/	/	-33	-7%	5%	-16%
Cc1ccc2nc3c(cc(C(=O)NCc4ccco4)c(=N)n3Cc3ccco3)c(=O)n2c1	-3%	4.5µM*	-61*	-3%	-3%	4%
Cc1ccccc1OCCn1c(=S)[nH]c2c(N)ncnc21	?	18%	-80*	/	/	74%
COCCN1C(=O)COCc2cc(-c3ccc(N(C)C)cc3)ccc21	/	/	47	/	/	/
